Data reported in PubChem BioAssay AID1159580 (chemical genetic matrix, 2015).
Where “and” joins values, the source holds several entries; their conditions need not be identical. Equal values may be shown once. The whole screen tested about 5,500 compounds, of which about 2,000 (36%) were called active. Inconclusive results (about 18%) are left out. Rule as the data show it: active = normalized growth mostly below about 0.91 (no sharp cut-off); inconclusive = no clear call, values can overlap the other calls; inactive = mostly above about 0.92. This is one part of the list.

Assay: chemical genetic growth profiling, strain panel (AID 1159580);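 also: tested at 20 µM; growth read once vehicle control cultures reached saturation at 30 °C; 1 = growth at the plate median or of vehicle wells; lower values mean less growth of the strain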
Conditions: S. cerevisiae deletion strains, growth OD

Measured: normalized growth

NCCS
inactive: locus YAL013W, strain DEP1, active compounds read low 1 | locus YAL021C, strain ccr4, active compounds read low 0.977 | locus YAL026C, strain drs2, active compounds read low 0.99 | locus YAL030W, strain snc1, active compounds read low 1.01 | locus YAL040C, strain CLN3, active compounds read low 0.985 | locus YBL061C, strain skt5, active compounds read low 0.988 | locus YBR009C, strain hhf1, active compounds read low 0.988 | locus YBR021W, strain FUR4, active compounds read low 1 | locus YBR023C, strain chs3, active compounds read low 0.987 | locus YBR171W, strain sec66, active compounds read low 0.998 | locus YBR229C, strain ROT2, active compounds read low 1.01 | locus YBR231C, strain swc5, active compounds read low 0.991 | locus YBR279W, strain paf1, active compounds read low 1 | locus YCL011C, strain gbp2, active compounds read low 0.982 | locus YCL016C, strain dcc1, active compounds read low 0.976 | locus YCL029C, strain bik1, active compounds read low 1.02 | locus YCL061C, strain MRC1 (second series), active compounds read low 1.01 | locus YCL061C, strain MRC1, active compounds read low 1 | locus YCL069W, strain vba3, active compounds read low 0.992 | locus YCR088W, strain abp1, active compounds read low 0.994 | locus YDL005C, strain med2, active compounds read low 0.981 | locus YDL035C, strain GPR1, active compounds read low 1.02 | locus YDL040C, strain nat1, active compounds read low 0.992 | locus YDL074C, strain BRE1, active compounds read low 1.02 | locus YDL101C, strain DUN1, active compounds read low 1.01 | locus YDL134C, strain PPH21, active compounds read low 1.02 | locus YDL185W, strain tfp1, active compounds read low 1 | locus YDL192W, strain arf1, active compounds read low 1.01 | locus YDR001C, strain nth1, active compounds read low 0.997 | locus YDR069C, strain doa4, active compounds read low 0.988 | locus YDR101C, strain arx1, active compounds read low 1 | locus YDR137W, strain rgp1, active compounds read low 1 | locus YDR150W, strain NUM1, active compounds read low 1.01 | locus YDR159W, strain sac3, active compounds read low 0.986 | locus YDR162C, strain NBP2, active compounds read low 1.01 | locus YDR195W, strain ref2 0.923 | locus YDR297W, strain sur2, active compounds read low 0.999 | locus YDR318W, strain mcm21, active compounds read low 1.01 | locus YDR334W, strain swr1, active compounds read low 0.972 | locus YDR335W, strain msn5, active compounds read low 0.991 | locus YDR363W, strain ESC2, active compounds read low 1.03 | locus YDR388W, active compounds read low 1.01 | locus YDR392W, strain spt3, active compounds read low 0.969 | locus YDR502C, strain sam2, active compounds read low 1.01 | locus YEL003W, strain gim4, active compounds read low 0.986 | locus YEL037C, strain rad23, active compounds read low 0.983 | locus YEL061C, strain CIN8 (second series), active compounds read low 0.976 | locus YEL061C, strain CIN8, active compounds read low 1.01 | locus YER002W, strain NOP16, active compounds read low 0.992 | locus YER015W, strain faa2, active compounds read low 0.995 | locus YER016W, strain bim1, active compounds read low 1 | locus YER110C, active compounds read low 1.02 | locus YER111C, strain swi4, active compounds read low 0.986 | locus YER155C, strain BEM2 (second series), active compounds read low 0.982 | locus YER155C, strain BEM2, active compounds read low 1.01 | locus YER167W, strain BCK2, active compounds read low 1.02 | locus YFR010W, strain ubp6, active compounds read low 0.981 | locus YGL078C, strain dbp3, active compounds read low 1.02 | locus YGL086W, strain mad1, active compounds read low 1.01 | locus YGL167C, strain pmr1, active compounds read low 0.982 | locus YGL173C, strain kem1, active compounds read low 0.986 | locus YGL227W, strain vid30, active compounds read low 0.984 | locus YGL240W, strain doc1, active compounds read low 0.976 | locus YGL248W, strain PDE1, active compounds read low 1.01 | locus YGL253W, strain hxk2, active compounds read low 0.979 | locus YGR078C, strain PAC10, active compounds read low 1.02 | locus YGR135W, strain pre9, active compounds read low 1.02 | locus YGR229C, strain SMI1, active compounds read low 1.01 | locus YGR252W, strain gcn5, active compounds read low 1.04 | locus YHR013C, strain ard1, active compounds read low 0.972 | locus YHR027C, strain rpn1, active compounds read low 0.985 | locus YHR030C, strain SLT2, active compounds read low 1.02 and 1.03 | locus YHR079C, strain IRE1 (second series), active compounds read low 1.02 | locus YHR079C, strain IRE1, active compounds read low 1.04 | locus YHR094C, strain hxt1, active compounds read low 1.01 | locus YHR129C, strain ARP1, active compounds read low 1.01 | locus YHR142W, strain chs7, active compounds read low 0.984 | locus YHR200W, strain rpn10, active compounds read low 1.02 | locus YIL066C, strain RNR3, active compounds read low 1.02 | locus YIL073C, strain SPO22, active compounds read low 1.02 | locus YIL125W, strain kgd1, active compounds read low 1.01 | locus YIR030C, strain dcg1, active compounds read low 1.03 | locus YJL092W, strain hpr5, active compounds read low 0.997 | locus YJL095W, strain BCK1 (second series), active compounds read low 0.996 | locus YJL095W, strain BCK1, active compounds read low 1.01 and 1.02 | locus YJL115W, strain asf1, active compounds read low 0.966 | locus YJL129C, strain trk1, active compounds read low 0.995 | locus YJL134W, strain LCB3, active compounds read low 1.01 | locus YJL154C, strain vps35, active compounds read low 0.988 | locus YJL164C, strain tpk1, active compounds read low 0.99 | locus YJL166W, strain qcr8, active compounds read low 1 | locus YJL168C, strain set2, active compounds read low 1.02 | locus YJL187C, strain SWE1 (second series), active compounds read low 1.01 | locus YJL187C, strain SWE1, active compounds read low 0.992 | locus YJR043C, strain POL32, active compounds read low 1.01 | locus YJR066W, strain TOR1, active compounds read low 0.998
